Inconclusive results are not listed. A call without a number means that no potency is given here. Activity calls are given as the source filed them. Calls come from the whole dose curve; as a rule, active = well fitted inhibition curve with a large enough effect; inconclusive = small, poorly fitted or top-dose-only effect; inactive = no such curve, though single readings can be large or run the other way.

In one experiment the test system is Zika virus NS2B-NS3 protease (unlinked complex). Put plainly: Primary screen GU Rhodamine qHTS for Zika virus inhibitors: Unlinked NS2B-NS3 protease assay (AID 1347159). Note: nearly all actives have a fitted effect of over 60% in size. Note: potency is the fitted concentration of half-maximal effect. The settings on record: Recombinant ZIKV NS2B-NS3 protease, Rhodamine110 substrate fluorescence; series mostly up to 107 µM. In a few lines:
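Percent inhibition derives from the 15-min fluorescence change (ex 480, em 540 nm), normalized to no-enzyme and no-inhibitor wells. Reactions contained 25 nM NS2B-NS3 complex and 1.5 microM substrate in 10 mM Tris-HCl pH 8.0.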
(Quantitative high-throughput screening tests each substance at several concentrations.)
As for `CNc1cc(OC)c(C(=O)N[C@@H]2CCN(Cc3ccccc3)[C@@H]2C)cc1Cl`, the Potency entry was “inactive”. On to `CN([C@H]1c2cc(OCCCC(F)(F)F)ccc2OC(C)(C)[C@@H]1O)S(C)(=O)=O`, for which the Potency entry was “inactive”.

For `CCOC(=O)CCC(=O)O[C@H]1[C@H](O[C@@H]2[C@@H](C)[C@H](O[C@H]3C[C@@](C)(OC)[C@@H](O)[C@H](C)O3)[C@@H](C)C(=O)O[C@H](CC)[C@@](C)(O)[C@H](O)[C@@H](C)C(=O)[C@H](C)CC2(C)O)O[C@H](C)C[C@@H]1N(C)C` (some centres not stated), the Potency entry was “inactive”. Take `COc1cc(-c2cc(-c3cccc(O)c3)cnc2N)cc(OC)c1OC`: the Potency result was “inactive”. The same measure, in the same setting: with `CC(=O)Nc1ccc(C(=O)Nc2ccccc2N)cc1` the entry was “inactive”. Turning to `C[C@H](NC(=O)C(C)(C)Oc1ccc(C(F)(F)F)cn1)[C@@H](Cc1ccc(Cl)cc1)c1cccc(C#N)c1`, the Potency result was “inactive”. Turning to `CN(C)CC(=O)Nc1ccc2[nH]c(=O)c3ccccc3c2c1`, the Potency result was “inactive”.

For `C[C@@H](CN1CCC(n2c(=O)[nH]c3cc(Cl)ccc32)CC1)NC(=O)c1ccc2ccccc2c1`, the Potency entry was “inactive”. On the same count and under the same terms, with `CC(C)c1ccc(NC(=O)C(c2ccccc2)N(C)C(=O)Cc2c[nH]c3ccccc23)cc1` (configuration not stated) the figure was 79.4 µM (active); with `CCCCC(=O)N(Cc1ccc(-c2ccccc2-c2nn[nH]n2)cc1)C(C(=O)O)C(C)C` (configuration not stated), “inactive”; with `C=C1C(=O)O[C@@H]2[C@H]1[C@H](O)C[C@]1(C)[C@@H](O)CC=C(C)[C@@H]21`, “inactive”. Still for that read-out and setting: with `CCNC(=O)[C@@H]1CCCN1C(=O)[C@H](CCCN=C(N)N)NC(=O)[C@H](CC(C)C)NC(=O)[C@@H](CC(C)C)NC(=O)[C@H](Cc1ccc(O)cc1)NC(=O)[C@H](CO)NC(=O)[C@H](Cc1c[nH]c2ccccc12)NC(=O)[C@H](Cc1cnc[nH]1)NC(=O)[C@@H]1CCC(=O)N1` the entry was “inactive”; with `CCN(CC)Cc1cccc(/C=C/c2nc3ccc(F)cc3c(=O)n2-c2ccccc2Cl)n1`, “inactive”.

For another experiment, the system named is Zika virus NS2B-NS3 protease (linked construct). Kind of experiment: Primary screen NINDS Rhodamine qHTS for Zika virus inhibitors (AID 1347160). Note: nearly all actives have a fitted effect of over 55% in size. Conditions: purified NS2B-NS3 protease, Rhodamine110 substrate fluorescence; series mostly up to 57.1 µM. Put shortly:
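In 10 mM Tris-HCl pH 8.0 containing 0.01% Tween 20, linked NS2B-NS3 protease (25 nM final) is exposed to test compounds for 15 min. Cleavage of 1.5 microM Rhodamine110 substrate is tracked by fluorescence over 15 min.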
Regarding `CC(C)n1cnc2c(Nc3cccc(Cl)c3)nc(NCCO)nc21`, the Potency result was “inactive”. The same measure, in the same setting: in the case of `O=C(CC1NCCC[C@H]1O)Cn1cnc2cc(Br)c(Cl)cc2c1=O` (some centres not stated) it was “inactive”.

As for `Cc1c(C(=O)NCCCO)cnn1-c1nc(-c2cccc(C(F)(F)F)c2)cs1`, the Potency entry is “inactive”. In the case of `C[C@@H](O[C@H]1OCCN(Cc2n[nH]nc2CN(C)C)[C@H]1c1ccc(F)cc1)c1cc(C(F)(F)F)cc(C(F)(F)F)c1`, the Potency entry was “inactive”. Regarding `CC[C@H](C)[C@H]1O[C@]2(CC[C@@H]1C)C[C@@H]1C[C@@H](C/C=C(\C)[C@@H](O[C@H]3C[C@H](OC)[C@@H](O[C@H]4C[C@H](OC)[C@@H](O)[C@H](C)O4)[C@H](C)O3)[C@@H](C)/C=C/C=C3\CO[C@@H]4[C@H](O)C(C)=C[C@@H](C(=O)O1)[C@]34O)O2`, the Potency result is “inactive”. Regarding `CCC(=O)Nc1cccc(Oc2nc(Nc3ccc(N4CCN(C)CC4)cc3OC)ncc2Cl)c1`, the Potency entry was “inactive”.

As for `O=C(Nc1cccc(C(F)(F)F)c1)c1ccccc1NCc1ccncc1`, the Potency result was “inactive”. Still for that read-out and setting: in the case of `COc1cc2nc(-c3cc(F)ccc3O)nc(N[C@@H]3CNC[C@H]3C(C)(C)O)c2cc1OC` it was “inactive”; in that of `Cc1cc(CN)cc(C)c1NC(=O)c1ccc(-c2cc(Cl)ccc2Cl)o1`, “inactive”. In the case of `C=C1C(=O)O[C@@H]2/C=C(/C)CC3C=C(C[C@H](OC(=O)/C(C)=C\C)[C@@H]12)C(=O)O3` (some centres not stated), the Potency result is “inactive”. On to `CC1(C)SC2C(NC(=O)[C@H](C(=O)O)c3ccsc3)C(=O)N2C1C(=O)O` (some centres not stated), for which the Potency entry is “inactive”. In the case of `Fc1ccccc1CNCc1ccc(-c2ccnc3[nH]ccc23)cc1`, the Potency result was “inactive”. Take `CCCCc1nc(C)c(CC(=S)N(C)C)c(=O)n1Cc1ccc(-c2ccccc2-c2nn[nH]n2)cc1`: the Potency result is “inactive”. Same read-out and setting: in the case of `CO[C@@H]1[C@@H](O[C@H]2O[C@@H](C)[C@H](O[C@@H]3C[C@](C)(O)[C@H](O)[C@@H](C)O3)[C@@H](N(C)C)[C@@H]2O)[C@@H](CC=O)C[C@@H](C)[C@@H](O[C@H]2CC[C@H](N(C)C)[C@H](C)O2)/C=C/C=C/C[C@@H](C)OC(=O)C[C@H]1O` it was “inactive”; in that of `CNc1nc(-c2ccc3c(N)n[nH]c3c2)cc(N2CC(C(=O)NC3CCCCC3)CCC2C)n1` (configuration not stated), “inactive”; in that of `COc1cc(-c2cc(-c3cccc(O)c3)cnc2N)cc(OC)c1OC`, “inactive”. Regarding `CC(=O)Nc1ccc(C(=O)Nc2ccccc2N)cc1`, the Potency entry was “inactive”. Take `C[C@H](NC(=O)C(C)(C)Oc1ccc(C(F)(F)F)cn1)[C@@H](Cc1ccc(Cl)cc1)c1cccc(C#N)c1`: the Potency entry was “inactive”. Regarding `C[C@@H](CN1CCC(n2c(=O)[nH]c3cc(Cl)ccc32)CC1)NC(=O)c1ccc2ccccc2c1`, the Potency result was “inactive”.

The record behind these values is PubChem BioAssay (NCATS).
